FBW7 act = FBW7 E3 ligase activators, primary screen, biochemical, AlphaScreen, human | F-box/WD repeat-containing protein 7 (Homo sapiens), Q969H0 | AlphaScreen FBW7–phospho-cyclin E peptide binding, activator screen | normalized activity (activation), % at 26.1 µM | 650,000 tested, 0.13% active | AID 1259310, 2017; in the data active = normalized activity above about 1.9%;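 note: purified mutant Fbw7 with reduced substrate affinity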
GPR151 activ = activators of human GPR151, primary screen, cell-based, PathHunter beta-arrestin, luminescence; PathHunter beta-arrestin GPR151 cells; G-protein coupled receptor 151 (Homo sapiens), Q8TDV0; 650,000 tested, 1% active; activation, % at 11.2 µM; in the data active = activation above about 4.9%
Target sequence (Q8TDV0 whole entry, looked up): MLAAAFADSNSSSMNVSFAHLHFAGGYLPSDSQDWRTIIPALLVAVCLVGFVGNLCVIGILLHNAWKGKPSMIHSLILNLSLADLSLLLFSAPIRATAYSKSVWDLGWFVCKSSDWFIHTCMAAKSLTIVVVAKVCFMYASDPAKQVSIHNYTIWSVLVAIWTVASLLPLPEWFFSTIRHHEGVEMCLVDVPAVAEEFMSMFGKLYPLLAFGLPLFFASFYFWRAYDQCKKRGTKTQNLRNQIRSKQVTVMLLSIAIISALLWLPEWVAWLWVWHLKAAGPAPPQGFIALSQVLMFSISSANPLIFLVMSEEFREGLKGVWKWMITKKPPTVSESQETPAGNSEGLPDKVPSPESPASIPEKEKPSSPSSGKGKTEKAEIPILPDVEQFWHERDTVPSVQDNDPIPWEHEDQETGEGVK
TEAD-YAP inh = TEAD-YAP interaction inhibition, primary screen, TEAD-YAP interaction inhibitor project, luminescence, HEK-TIYL cells; inhibition, % at 9.12 µM; TEAD-Gal4/YAP UAS-luciferase luminescence; 640,000 tested, 1.4% active; AID 1259422, 2018; in the data active = inhibition above about 32%
MITF inh = MITF inhibitors, primary screen, biochemical, AlphaScreen, human; Microphthalmia-associated transcription factor (Homo sapiens), O75030; AlphaScreen MITF homodimerization, bead proximity signal; inhibition, % at 2.6 µM; 650,000 tested, 0.91% active; AID 1259374, 2018; in the data active = inhibition above about 50%
GPR151 conf act = GPR151 activators, triplicate retest, confirmation, cell-based, PathHunter beta-arrestin, luminescence | shares compounds with GPR151 activ | GPR151 PathHunter beta-arrestin cells, 90 min; % of EA-reagent control over plate median | activation, % at 11.2 µM | 6,700 tested, under 10 active | AID 1508609, 2020;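 active = mean percent activation across replicates above the confirmation screen cutoff of 4.91%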
GPR119 ag = GPR119 activators in beta-arrestin cells, counter-screen for GPR151 activator project, cell-based, PathHunter beta-arrestin, luminescence, triplicate. shares compounds with GPR151 activ. 90 min; 0 = compound-well median, 100 = enzyme-acceptor control. activation, % at 11.2 µM. 6,700 tested, 0.3% active. AID 1508611, 2020;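 active = mean percent activation in the counterscreen above 29.09%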;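 note: counterscreen on off-target GPR119 to flag nonselective hits from the GPR151 activator screen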
Numbers stand for hits; - = inactive; . = not tested or not shown. A selection: hits, their analogues and other compounds. The true share with any hit is near 3.4%.

SMILES	FBW7 act	GPR151 activ	TEAD-YAP inh	MITF inh	GPR151 conf act	GPR119 ag
Cc1ccc(-n2nc3cc(C)c(NC(=O)c4ccccc4[N+](=O)[O-])cc3n2)cc1	-	-	-	-	.	.
CC(=O)N1CCCN(c2nc3cc(C)cc(C)c3cc2C#N)CC1	-	7.2	-	-	-	-
COc1ccc(-c2noc(COc3ccc4c(c3)OCO4)n2)cc1	-	5.1	-	-	-	-
COc1ccc(C(=O)NC2CC2)cc1OC1CCN(C2CCCCCC2)CC1	-	-	-	-	.	.
CN(C)c1ccc(CNC(C)(C)CO)cc1	-	5.1	-	-	-	-
CCCc1cc(-c2onc(C)c2-c2ccc3c(c2)OCCCO3)c(O)cc1OC	-	-	-	-	.	.
Cc1ccc(S(=O)(=O)Nc2ccc(F)c([N+](=O)[O-])c2)cc1C	-	-	-	-	.	.
O=C(NCc1cccs1)c1nc2c(nnn2Cc2ccc(F)cc2)c(=O)[nH]1	-	-	-	-	.	.
COc1cc(/C=N/O)cc(Cl)c1OS(=O)(=O)c1ccc(C)cc1	-	4.9	-	-	-	-
O=C(Nc1ccc(Br)cc1)c1cccc(N2C(=O)C3CCCCC3C2=O)c1 (centres undefined)	-	7.5	-	-	-	-
Cc1cccc(-c2nc(C)cc(NCCc3ccccn3)n2)c1	-	5.8	-	-	-	-
COCCNC(=S)NNC(=O)c1ccc(Cl)cc1Cl	-	-	-	-	.	.
CCOC(=O)c1cnc2cc(Cl)c(OC)cc2c1NCCc1ccc(OC)c(OC)c1	-	-	-	-	.	.
Cc1csc2ncc(C(=O)N3CCc4ccccc43)c(=O)n12	-	7.9	-	-	-	-
C=CCC(O)(CC=C)C(C)NC(=O)C1CC(Cc2cccc(Cl)c2)=NO1 (centres undefined)	-	11	-	-	-	-
O=C(CCc1ccccc1)Nc1ccccc1C(=O)NCc1ccccc1	-	8.0	-	-	-	-
CCOC(=O)c1cc(-c2ccccn2)nc2c1c(=O)[nH]c(=O)n2CC(C)C	-	-	-	-	.	.
CC(C)(C)n1nnnc1CN(Cc1cccnc1)CC1CCCO1 (centres undefined)	-	-	-	-	.	.
CCOC(=O)c1ccccc1NC(=O)c1cn(-c2ccc(F)cc2F)c(=O)c2ccccc12	-	6.7	-	-	-	-
CC(C)C(=O)N=C1SC2CS(=O)(=O)CC2N1c1cccc(C(F)(F)F)c1 (centres undefined)	-	7.5	-	-	-	-
O=C(c1ccc(F)cc1)N(Cc1cccnc1)Cc1cc2ccccc2[nH]c1=O	-	7.0	-	-	-	-
COc1cc(CN2CCC(N3CCOCC3)CC2)cc(OC)c1OC	-	-	-	-	.	.
Cc1sc(NC(=O)CCOc2ccccc2)c(C#N)c1C	-	6.9	-	-	-	-
CS(=O)(=O)Nc1ccccc1Oc1ccccc1	-	7.9	-	-	-	-
COCCN1CCN(Cc2nc(Nc3ccccc3)c3ccccc3n2)CC1	-	-	-	-	.	.
SMILES	FBW7 act	GPR151 activ	TEAD-YAP inh	MITF inh	GPR151 conf act	GPR119 ag
CC(=O)C1=C(O)C(=O)N(C2CCCCC2)C1c1ccc(F)cc1 (centres undefined)	-	-	-	-	.	.
CCOc1cc(/C=N/N=C2/NC(=O)CS2)cc(Cl)c1O	-	7.1	-	-	-	-
CCC(C)(C)C1CCC(NC(=O)C(=O)Nc2ccccc2)CC1 (centres undefined)	-	6.3	-	-	-	-
CCOc1ccc(/C=N/Nc2ncc(Br)cn2)c(O)c1	-	-	-	-	.	.
O=C(NCc1cccc(C(F)(F)F)c1)c1cccc(Nc2nccc3ccccc23)n1	-	5.5	-	-	-	-
Cc1cnc(Oc2ccccc2)nc1NCc1cccc(C(F)(F)F)c1	-	-	-	-	.	.
CCCCOC(=O)C1=C(C)N(C)C(=O)NC1c1ccccc1Cl (centres undefined)	-	7.2	-	-	-	-
COc1ccc(C2CC(=O)Nc3cc4c(cc32)OCO4)cc1O (centres undefined)	-	-	-	-	.	.
COc1cc(-c2cn[nH]c2)cc2c(=O)[nH]c(Cc3cccc(NC(=O)C(C)C)c3)nc12	-	-	-	-	.	.
COc1ccc(Cn2nnnc2CN(CCCO)Cc2cc3cc(C)ccc3[nH]c2=O)cc1	-	6.7	-	-	-	-
O=C(NCc1ccco1)c1nc2c(nnn2Cc2ccc(F)cc2)c(=O)[nH]1	-	5.3	-	-	-	-
O=C(COc1ccc(Cl)cc1)NCCCS(=O)(=O)N1CCN(c2ncccn2)CC1	-	7.5	-	-	-	-
CCOC(=O)c1cnn(-c2ccccc2Cl)c1CNCc1csc(C)n1	-	-	-	-	.	.
CC1=C/C(=N\OS(=O)(=O)c2ccccc2)C(C(C)C)=CC1=O	-	8.5	-	-	-	-
CCC(Sc1nc2ccccc2c2nc(C)nn12)C(=O)Nc1ccc2c(c1)OCO2 (centres undefined)	-	-	-	-	.	.
COc1cc(OC)cc(C(=O)Nc2ccc(N3CCN(C(=O)c4ccccc4)CC3)cc2)c1	-	-	-	-	.	.
COc1ccc(-c2cnc3ccc(NCc4ccco4)nn23)c(OC)c1	-	-	-	-	.	.
O=C(NC1CCSC1=O)c1cccc(C(=O)NC2CCSC2=O)c1 (centres undefined)	-	5.3	-	-	-	-
O=C1c2ccccc2C(=O)N1c1ccc(N2C(=O)c3ccccc3C2=O)c(Cl)c1	-	-	-	-	.	.
CCc1ccc(N2C(=O)C(Cl)=C(Nc3ccc(C(=O)N4CCCC4)cc3)C2=O)cc1	-	5.2	-	-	-	-
COc1ccc(N=NC(C(=N)N)C(N)=O)cc1 (centres undefined)	-	-	-	-	.	.
O=C(N/N=C/c1cccs1)C1CC(=O)N(c2ccc(Cl)cc2)C1 (centres undefined)	-	11.8	-	-	-	-

Screening data (PubChem BioAssay)
